Assay outcomes as filed in PubChem.
TRb SRC2 PPI: TRbeta-SRC2 interaction inhibition. P10828. TRbeta-SRC2 peptide binding, fluorescence polarization; receptor liganded with 1 µM T3. Potency, µM (highest dose often 106 µM), without a hit: at the highest dose activity change, negative = inhibition, actives largely listed as inhibitors. 0.065% of 280,000 active. AID 1469;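 further: plate controls were bound peptide for no effect and peptide without receptor for full effect; nearly all actives have a fitted effect of over 50% in size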
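Human TRb ligand-binding domain (0.6 uM) is mixed with 20 nM Texas Red SRC2 peptide and 1 uM T3; after compound addition and 5 hr at ambient temperature, polarization is measured and normalized to unbound and bound controls.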
TexasRed fluor: Texas Red fluorescence interference in TRb-SRC2 counter-screen; TRb/SRC2 Texas Red total fluorescence interference; AID 1479; Potency, µM (series often up to 106 µM), inactives show at the highest dose fluorescence change, negative = quenching; 0.29% of 280,000 active; active means well fitted curve in either direction with a large enough effect; inconclusive means small, poorly fitted or top-dose-only effect
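Human TRβ ligand-binding domain (0.6 uM) and Texas Red SRC2 peptide (20 nM) in Tris buffer with 1 uM T3 and 5% DMSO were incubated with pinned compound for 5 hr at ambient temperature. Total fluorescence was computed as S + 2P (555/632 nm).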
KAT2A inh: GCN5L2 (KAT2A) acetyltransferase inhibition | AID 504327 | GCN5L2 HAT assay, ThioGlo1 CoA-SH fluorescence | 0.21% of 390,000 active | Potency, µM (highest dose often 58.9 µM), for the others: top-dose activity change, negative = inhibition, usual class: inhibitors
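Compounds, pin-transferred from DMSO stocks, meet 20nM GCN5L2 for 15 min before the reaction begins with H3(1-25) peptide (75uM) and acetyl-CoA (70uM). Thiol-reactive ThioGlo1 reports CoA release over 20 min at room temperature.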
GoLoco inh red: RGS12 GoLoco-Gai1 interaction inhibition; 0.44% of 230,000 active; P63096; Gai1:RGS12 GoLoco peptide FP, rhodamine, 10 min; AID 880; Potency, µM (top dose mostly 61.6 µM), inactives show at the top dose activity, negative = inhibition, usual class: inhibitors; active means well fitted inhibition curve with a large enough effect, not every such curve was filed as active; inactive means no such curve, though single readings can be large or run the other way; further: nearly all actives have a fitted effect of over 30% in size
VDR inhibitor: vitamin D3 receptor (human) inhibition; P11473; AID 504847; Potency, µM, without a hit: max response, negative = inhibition, most hits filed as inhibitors; VDR-SRC2-3 peptide fluorescence polarization, 2 h; 0.93% of 400,000 active
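Reagent solutions, kept cold and dark, are dispensed first; compounds are then pinned in at 23 nl, plates briefly spun, and incubated 2 h at ambient temperature. Inhibition of VDR–SRC2-3 peptide binding is read by fluorescence polarization.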
The depositor's hits bear a star; u = inconclusive; x = not tested or not shown; ! = not confirmed by another sample; [ ] = dose if it differs, or a comment. Rows were chosen to be rich in hits. Some 1.2% of all compounds tested hit in one or more screens of this group. Unless noted, the call rests on the fitted dose curve; in most records, active means well fitted curve in the direction sought with a large enough effect; inconclusive means small, poorly fitted or top-dose-only effect, or another doubt; inactive means no such curve, though single readings can be large; an effect the other way counts as inactive or inconclusive. Unless noted, on the % scale 0 is the no-effect control and ±100 the full control effect; potency means the concentration at half of the fitted maximal effect.

SMILES	TRb SRC2 PPI	TexasRed fluor	KAT2A inh	GoLoco inh red	VDR inhibitor
COc1cccc(/C=C2\C(=O)C(=O)c3ccccc32)c1	-2%	-5%	-4%	4%	89µM*
O=S1(=O)C=C(Sc2nc3ccccc3s2)c2ccccc21	-15%	0%	-1%	2%	13µM*
C=C(C)C1CCC(C)C(OC(C)=O)C1 (configuration not stated)	1%	3%	43%	x	-8%
S=C(NCc1ccccc1)Nc1cccc(Cl)c1	-2%	-3%	0%	8%	-18%
COc1cc(/C=C/C(=O)c2ccc(C)c([N+](=O)[O-])c2)cc(OC)c1O	-4%	-4%	2%	-16%	u
CCOC(=O)CC1(C)OCC(C[N+]2(C)CCCCC2)O1 (configuration not stated)	-2%	2%	-17%	11µM*	-15%
Cn1c(=O)[nH]c(=O)c2c1[nH]c(=S)n2CCCc1ccccc1	x	x	16µM*	x	40µM*
O=C(Nc1ccc(N2CCCC2)cc1)C(Cl)c1ccccc1 (configuration not stated)	-20%	1%	-9%	-5%	45µM*
C=CC(=O)OCCOc1ccccc1	u	3%[201 µM]	x	x	x
Cc1ccc(OCC(=O)NCC2(N3CCOCC3)CCCCC2)cc1C	-11%	13µM*[quencher]	-4%	x	6%
COC(=O)c1cc(N2C(=O)C3C4C=CC(CC4)C3C2=O)ccc1Cl (configuration not stated)	x	x	-28%	x	11%
O=C(CNC(=O)c1ccccc1)OCC(=O)c1cccc2ccccc12	x	x	x	x	0%
CCOc1ccccc1CNC(=O)CN1C(=O)c2cccnc2Oc2ccc(C)cc21	-13%	22µM*[quencher]	-11%	x	3%
CCOC(=O)c1ccc2c(c1)n(CC)c(/C=C/N(C)c1ccccc1)[n+]2CC	-1%	-2%	-17%	1.6µM*	-6%
c1ccc2sc(SSc3nc4ccccc4s3)nc2c1	1%[201 µM]	-1%[201 µM]	u	10µM*	-20%
Cn1nc(C(F)(F)F)c(/C=N/OC(=O)c2ccccc2)c1Sc1ccc(Cl)cc1	7%	-1%	-20%	2%	89µM*
C=CCc1cccc(C2C(C)CCC3C(=O)N4C(Cc5c([nH]c6ccccc56)C4c4cc(OC)c(OC)c(OC)c4)C(=O)N32)c1 (configuration not stated)	6%[11.2 µM]	-4%[11.2 µM]	x	x	x
Nc1ccc2oc(Cc3ccc(Cl)cc3)nc2c1	-6%	-7%	-10%	x	79µM*
CC(=O)NC1=C(N(C)C2CCS(=O)(=O)C2)C(=O)c2ccccc2C1=O (configuration not stated)	1%	4%	-4%	2%	-21%
O=C(O)c1ccc(S(=O)(=O)/N=C2\C=C(Nc3ccccc3F)C(=O)c3ccccc32)cc1	x	x	-10%	x	32µM*
CCn1cc2nc(SCC(=O)Nc3ccc(OC)c(Cl)c3)n(Cc3ccc(OC)cc3)c(=O)c2n1	u	3.5µM*[quencher]	-18%	x	-3%
Cc1ccc(F)cc1NC(=O)COC(=O)c1ccc(S(C)(=O)=O)c([N+](=O)[O-])c1	x	x	x	x	-25%
CC(=O)OCC1OC(C#Cc2ccc(Cl)cc2)C=CC1OC(C)=O (configuration not stated)	0%[11.2 µM]	-3%[11.2 µM]	x	x	x
CCOC(=O)N1CCN(CCC(=O)c2ccc(OC)cc2)CC1	-9%	-5%	-9%	1%	u
CN(C)c1ccc(-c2cncnc2NCCN2CCOCC2)cc1	x	x	-29%	-10%	40µM*
SMILES	TRb SRC2 PPI	TexasRed fluor	KAT2A inh	GoLoco inh red	VDR inhibitor
CCOC(=O)/C=C/C(=O)OCC(=O)Nc1ccc(OC)c(Cl)c1	-5%	0%	-1%	-3%	79µM*
COc1ccc(CCN(Cc2cc3ccc(C)cc3n3nnnc23)C(C)=O)cc1OC	-12%	-1%	3%	-1%	40µM*
O=[n+]1ccn([O-])c2ccccc21	5%	-2%	-5%	x	-5%
CNC(=S)NCCCCc1cnc[nH]1	1%	-1%	12%	x	6%
N#Cc1c(N)sc(=S)c2c1CCCCC2	-14%	4%	u	25µM*	u
O=C1NC(=O)/C(=C/c2ccc3c(c2)OC(F)(F)O3)S1	x	x	-15%	x	u
COC(=O)C1CSc2[nH]c(=O)sc2C1c1ccc(O)c(OC)c1 (configuration not stated)	7%	0%	-7%	20µM*	-8%
O=C(O)[C@@H]1[C@@H]2C[C@H]([C@@H](Br)[C@H]2N2C(=O)CCC2=O)[C@@H]1C(=O)O	x	x	x	-1%[14.2 µM]	x
COc1cccc(/C=C/C(=O)c2c(O)cc(C)oc2=O)c1O	-1%	-1%	-7%	55%	u
O=C(Nc1ccccc1)c1ccc(-n2nncc2-c2ccccc2)cc1	x	x	x	x	61%
Cc1c(C(=O)O)cnc2c([N+](=O)[O-])cnn12	5%	-4%	-1%	8%	35µM*
c1ccc2[nH]c(CN3CCOCC3)nc2c1	8%	1%	-8%	0%	15%
COc1ccc(NC2c3ccccc3C(=O)N2Cc2ccco2)cc1OC (configuration not stated)	-5%	-1%	-11%	-5%	-3%
NC1=CC(=O)C(=O)c2ccccc21	x	x	x	x	45µM*
Cc1noc(C)c1-c1cc(N(C)Cc2ccco2)ncn1	x	x	u	-4%	32µM*
Cc1ccc(S(=O)(=O)N(C)CCN(C)c2nc(-c3cccs3)nc3ccccc23)cc1	x	x	x	x	-20%
COc1nc(C#N)nc(N2CCCCC2)n1	x	x	x	x	-18%
CCN(CC)C(=O)c1c(NC(=O)c2ccccc2)sc(C)c1C	4%	-2%	0%	14%	2%
Cc1cccc(N2C(=O)C(Cl)=C(N3CCOCC3)C2=O)c1	1%	-2%	-1%	-3%	u
O=S(=O)(NCc1ccc(Cl)cc1)c1ccc2[nH]c3c(c2c1)CCCC3	-7%	25µM*[quencher]	-16%	x	9%
c1ccc(C[n+]2csc3ccccc32)cc1	5%	-1%	-13%	10%	40µM*
COc1ccc(-n2c(SCC(=O)C(C)(C)C)nc3c(sc(=S)n3-c3ccccc3)c2=O)c(OC)c1	x	x	-7%	x	32µM*
COC(=O)c1cc(=O)c(O)c2c(O)c(O)ccc2c1	-2%	u	-22%	2.8µM*	22µM*
O=C(c1ccc2c(=O)n(CCc3ccccc3)c(=O)[nH]c2c1)N1CCN(C(=O)c2ccco2)CC1	x	x	x	x	-9%
CC1(C)S[C@@H]2[C@H](C(=O)O)N=C(Cc3ccccc3)N2[C@H]1C(=O)O	x	x	x	2%[14.2 µM]	x
